# Source: PubChem (Fisher Drug Discovery Resource Center)
# mcGAS lum: blocks mouse cGAS activity | Q8C6L5 | recombinant cGAS, Kinase-Glo ATP depletion luminescence | inhibition, % at 12.5 µM | hit rate 0.15% among 160,000 | AID 1259399;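 note: 0% = negative control wells and 100% = reference inhibitor with no enzyme activity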
# Target sequence (Q8C6L5 whole entry, looked up): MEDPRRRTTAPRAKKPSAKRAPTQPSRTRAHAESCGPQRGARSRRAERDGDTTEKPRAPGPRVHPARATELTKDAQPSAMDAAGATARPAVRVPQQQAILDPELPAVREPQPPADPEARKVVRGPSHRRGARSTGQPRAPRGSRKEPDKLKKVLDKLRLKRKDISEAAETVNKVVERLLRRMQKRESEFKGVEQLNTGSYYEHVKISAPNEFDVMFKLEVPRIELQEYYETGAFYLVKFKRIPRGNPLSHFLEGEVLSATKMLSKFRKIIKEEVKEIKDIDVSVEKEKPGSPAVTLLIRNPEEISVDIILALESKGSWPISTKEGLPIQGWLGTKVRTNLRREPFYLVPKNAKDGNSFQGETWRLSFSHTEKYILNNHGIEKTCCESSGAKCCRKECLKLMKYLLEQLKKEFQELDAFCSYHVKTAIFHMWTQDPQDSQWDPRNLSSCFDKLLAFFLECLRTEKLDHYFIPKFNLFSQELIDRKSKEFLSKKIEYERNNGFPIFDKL
# NPYLR7 agonist: activates Aedes aegypti NPYLR7 receptor. hit rate 0.15% among 270,000. activation, % at 10 µM. HEK293T NPYLR7/Galpha15, GCaMP6s calcium fluorescence. AID 1259423; in the data active = activation above about 40%;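 note: 0% = vehicle and 100% = reference agonist at the receptor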
# hcGAS lum: blocks human cGAS activity; Q8N884; recombinant h-cGAS, ATP depletion, Kinase-Glo luminescence; inhibition, % at 12.5 µM; hit rate 0.081% among 290,000; AID 1259398;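 note: 0% = vehicle reaction and 100% = reaction without DNA for no activity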
# * hit, by the source's call; x = not tested or not shown; ! = not active in a repeat. In the library only some 0.3% were active in any assay of this set; here they are far more common. Cut-off read from the data, not from the text of the source, unless noted: active = inhibition above about 40%; inactive = the rest.
SMILES,mcGAS lum,NPYLR7 agonist,hcGAS lum
O=C(C1CCCN1S(=O)(=O)c1cccs1)N1CCN(c2nc3c(Cl)cccc3s2)CC1 (stereo unspecified),-10,1,-5
Cc1cc(CN(C)S(=O)(=O)Cc2c(Cl)cccc2Cl)no1,x,-3,1
CC(C)S(=O)(=O)Oc1ccc(CN(Cc2ccco2)C(=O)c2cccc(F)c2)cc1,-4,10,45*
CCCc1[nH]n(-c2ccc(Cl)c(Cl)c2)c(=O)c1/C=C1\NC(=O)N(Cc2ccc(C)cc2)C1=O,-9,56*,-2
CC(C)NC(=O)C(C#N)=Cc1ccc(Cl)cc1Cl,10,0,-1
CSc1ccc(C2CC(c3cccs3)=Nc3ncnn32)cc1 (stereo unspecified),x,124*,-5
Cc1c(Cc2ccccc2)c(=O)n2c([nH]c3ccccc32)c1C#N,x,4,-2
Brc1ccc(-c2nc(-c3ccc4c(c3)OCO4)cs2)cc1,x,17,-4
N#CC(C#N)=c1c2nn(Cc3ccccc3)nc2c(=C(C#N)C#N)c2nn(Cc3ccccc3)nc12,-6,0,-6
CC1(C)Cc2c(cnn2-c2ccccc2)C(NC(=O)COc2ncnc3ccccc23)C1 (stereo unspecified),-3,x,0
CN(C)Cc1ccccc1Cc1ccccc1,x,2,-3
Cc1ccc(N2C(=O)NC(=O)/C(=C\c3ccc(N(C)C)o3)C2=O)cc1,-8,5,-3
COc1ccc(/C=C2\Oc3c(ccc4c3CN(CC3CCCO3)CO4)C2=O)cc1OC (stereo unspecified),-6,88*,-5
CN(Cc1ccc(Br)cc1)C(=O)CCl,42*,0,-4
O=C(NCCN1CCCC1)c1cc2n(n1)CCN(Cc1ccccc1C(F)(F)F)C2=O,-3,9,3
Oc1cccc2ccc(Nc3ccccn3)nc12,6,-14,57*
COCCN(Cc1ccc(C(C)(C)C)cc1)Cc1cccn1Cc1cccc(C)c1,-3,17,1
CN(CCN1CCOCC1)c1ccc(Cl)c(C#N)n1,x,0,17
N#C/C(=C\c1ccc(O)c(O)c1)C(=O)NCCCc1ccccc1,1,120*,9
CCOC(=O)C1CCCN(CC(=O)N2N=C(c3ccccc3Cl)CC2c2ccc3c(c2)OCO3)C1 (stereo unspecified),-4,-2,-4
CCn1c(=O)c(C)nc2cc(C(=O)NC(c3ccccc3)C3CC3)ccc21 (stereo unspecified),x,6,-4
NC(=O)N1CCN(C(=O)c2ccccc2C2CCNC2)CC1 (stereo unspecified),x,-3,2
CCN(C)C(=O)c1ccc(C2CCCN2C(=O)CCn2nnnc2C)s1 (stereo unspecified),x,20,-7
CC(=O)Oc1cccc2c1C(=O)c1c(OC(C)=O)cc(C(=O)O)cc1C2=O,12,-3,57*
CN1C(=O)C2C(C1=O)N1C(c3cccs3)C3C(=O)N(C)C(=O)C3N1C2c1cccs1 (stereo unspecified),x,-1,4
SMILES,mcGAS lum,NPYLR7 agonist,hcGAS lum
CCOc1cc2c(cc1N)OC(C)C2 (stereo unspecified),-5,-2,-1
CCOC(=O)Cc1cnc(C)[nH]c1=O,-2,4,-3
CC(C)(C)n1ccc2c(cnc3nc(-c4cccnc4)nn32)c1=O,x,1,-6
CSCCC(=O)NCc1cccnc1N1CCOCC1,-9,0,-8
Cc1ccc(-c2csc(-n3[nH]c(C)c(N=Nc4ccccc4C(=O)O)c3=O)n2)cc1,0,-4,3
Cc1ccc2c(=O)c3ccccc3n(CCCN)c2c1C,x,-2,71*
O=c1cc(-c2ccccc2)oc2cc(O)c(O)cc12,29,-4,34
Cc1ccc(CN(C(=O)c2cc3cc(Cl)ccc3[nH]2)C(C)C)o1,x,118*,-6
Cc1nc(CN2CCOc3ccc(Cl)cc32)no1,x,1,-6
CC(=O)Nc1cccc(NC(=O)CN(C)CCN2CCCC2=O)c1,-13,8,-6
COc1cc(C=C2N=C(c3cc(OC)c(OC)c(OC)c3)OC2=O)c([N+](=O)[O-])cc1OC,x,0,-3
CCOc1ccc(NC(=O)CC(C)O)cc1 (stereo unspecified),x,-4,-3
c1ccc(-c2cnc3ccccc3c2)c(CN2CCNCC2)c1,0,-4,0
Cc1noc(-c2ccccc2Cl)c1C(=O)NCc1ccc(C(F)(F)F)cc1,1,3,-1
C[C@H]1O[C@H](O[C@@H]2[C@@H](O[C@H]3CC[C@@]4(C)C(CC[C@]5(C)C4CC=C4[C@@H]6CC(C)(C)CC[C@]6(C(=O)O)CC[C@]45C)[C@]3(C)CO)OC[C@@H](O)[C@H]2O)[C@@H](O)[C@H](O)[C@@H]1O (stereo partly specified),x,53*,1
CCOc1nc(Cl)c(C#N)c(-c2ccccc2)c1C#N,x,6,45*
